Consider 14 compounds from PubChem BioAssay (NCI).

This is part of a sample that, as a whole, favours compounds with a hit. Of some 83,000 tested, about 20% had one in any assay.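 The test compound was applied at a single concentration to cells in 96-well plates for 48 hours, and percent growth was recorded.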 Active and inactive are the calls of the source. The calls were made as follows: active = growth percent below 10; inactive = the rest.

This test relates to HL-60(TB) leukemia. Kind of test: NCI-60 one-dose screen, 48 h (100 = growth as untreated, 0 = no growth, -100 = all killed). The conditions noted are these: 10 µM unless noted.
As to `CC1=C(C(=O)c2ccccc2)C(c2cccc3ccccc23)n2c(nc3ccccc32)N1` (centres undefined), the growth was 58.6% (inactive). The value for `N#Cc1c(-c2ccc(Cl)cc2)cc(-c2ccccc2)nc1OCc1ccccc1` was 77.3% (inactive). Consider `COc1ccc2[nH]cc(/C=N/Nc3ccc(Br)cn3)c2c1`, for which the growth was 5.34% (active). For `O=C(c1ccc(O)cc1)C1[C@H](c2ccc(Br)cc2)[C@@H](c2ccccc2)NC12C(=O)Nc1ccc(Br)cc12` (some centres undefined), the growth was 12.5% (inactive).

In the case of `COc1cc(OC(F)(F)F)ccc1C(=O)Nc1sc2c(c1C#N)CCC(=O)C2`, the growth was 38% (inactive).

Take `COc1cccc(/C=C2\N=C(C)N(CCc3ccc(S(N)(=O)=O)cc3)C2=O)c1`: the growth was 89.4% (inactive).

For `CCOC(=O)C1NN(c2ccc(S(N)(=O)=O)cc2)c2nc3nc(-c4cccs4)cc(-c4cccs4)c3c(=O)n21` (centres undefined), the growth was 96.2% (inactive). For `O=C1NC(=NC2CCCCCC2)N/C1=C\c1ccc2ncoc2c1` the value was 30.1% (inactive); for `S=C(Nc1ccccc1)Nc1ccc(OCc2nc3ccc(Cl)cc3[nH]2)cc1`, 85.2% (inactive). Regarding `CN(C)c1ccc(/C=C/c2n(Cc3ccc4ccccc4c3)c3ccccc3[n+]2Cc2ccc3ccccc3c2)cc1`, the growth was -47.1% (active).

For the compound `CC(=O)Nc1cccc(Nc2nc(NCc3ccccc3)c3ccccc3n2)c1`, the growth was -64% (active). The value for `FC(F)(F)c1cc2c(Cl)ncnc2n1CCN1CCCCC1` was -13.5% (active); that for `COc1ccc(NC(=O)Nc2ccc(OCc3ccc(F)cc3)cc2)cc1` was 83.1% (inactive). Take `O=C1Nc2cc(-c3ccc(NS(=O)(=O)c4ccc(F)c(Cl)c4)cc3)ccc2/C1=C/c1ccc[nH]1`: the growth is 46.9% (inactive).
